This passage reports Potency and activity (max response) results from PubChem BioAssay (NCATS).

Structures are written as SMILES. Where “and” joins values, the source holds several entries; their conditions need not be identical. Identical values can stand only once. Inconclusive results are not listed. Unmarked numbers belong to inactive results. Calls of active or inactive are those of the source. The call rests on the fitted dose curve; in most records, active means well fitted curve in the direction sought with a large enough effect; inconclusive means small, poorly fitted or top-dose-only effect, or another doubt; inactive means no such curve, though single readings can be large; an effect the other way counts as inactive or inconclusive.

The target in assay [1] is Cytochrome P450 3A7 (Homo sapiens) (UniProt P24462). In words: Cytochrome P450 family 3 subfamily A member 7 (CYP3A7) small molecule antagonists: luciferase biochemical qHTS assay (AID 1963596). Further: on the % scale 0 is the no-effect control and ±100 the full control effect; nearly all actives have a fitted effect of over 40% in size. In short, it runs like this: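 Enzyme-substrate mix + cpd (DMSO), 10 min RT; + NADPH regen system, 1 h RT; + luciferin detection reagent, 20 min RT; luminescence read. Proluciferin substrate, P450-Glo format, 1536-well qHTS.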
Cytochrome P450 3A7 (Homo sapiens), sequence (P24462 whole entry, looked up): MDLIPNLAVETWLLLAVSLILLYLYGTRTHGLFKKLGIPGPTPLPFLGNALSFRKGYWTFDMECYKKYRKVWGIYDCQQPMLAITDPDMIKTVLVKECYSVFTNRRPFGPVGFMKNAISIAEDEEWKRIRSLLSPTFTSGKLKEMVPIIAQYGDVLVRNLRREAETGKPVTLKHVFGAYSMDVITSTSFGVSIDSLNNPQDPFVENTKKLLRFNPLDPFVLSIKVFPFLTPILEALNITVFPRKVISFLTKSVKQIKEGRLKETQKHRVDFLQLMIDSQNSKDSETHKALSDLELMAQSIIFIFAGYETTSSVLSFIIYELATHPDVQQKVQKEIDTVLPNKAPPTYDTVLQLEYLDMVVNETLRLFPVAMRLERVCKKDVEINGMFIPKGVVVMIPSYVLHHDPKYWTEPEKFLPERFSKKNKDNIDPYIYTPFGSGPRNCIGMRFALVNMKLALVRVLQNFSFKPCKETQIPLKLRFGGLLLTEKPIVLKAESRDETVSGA
Background: Quantitative high-throughput screening tests each substance at several concentrations.

The nature of assay [2]: Viability qHTS for spleen associated tyrosine kinase inhibitor (SYKi) drug resistant MV4-11 cells (AID 1963824). Further: nearly all actives have a fitted effect of over 35% in size. Further: potency means the concentration at half of the fitted maximal effect. The method, boiled down: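 SYK inhibitor-resistant MV4-11 AML cells, 500 per well, added to predispensed compounds and incubated 72 hr at 37 C, 5% CO2. Viability measured by CellTiter-Glo luminescence after 10 min at room temperature.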
The nature of assay [3]: Cellular viability qHTS for adrenocortical cancer (ACC) cell line SW-13 (AID 1963989). Further: nearly all actives have a fitted effect of over 65% in size. Further: potency means the concentration at half of the fitted maximal effect.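 On activity (max response): cells grown in serum-free medium with ITS supplement; on the % scale 0 is the no-effect control and ±100 the full control effect.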 To be noted: SW-13 ACC cells viability, CellTiter-Glo, 48 h; activity (max response): hits give low values. In short, it runs like this: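 Viability was read as CellTiter-Glo luminescence after 48 h compound treatment (up to 46 uM final) of SW-13 cells grown serum-free; titration curves were fit with a four-parameter logistic model to give IC50 and efficacy.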

Assay [4] can be described thus: Cellular viability qHTS for adrenocortical cancer (ACC) cell line NCI-H295R (AID 1963990). Further: nearly all actives have a fitted effect of over 60% in size. Further: potency means the concentration at half of the fitted maximal effect. The method, boiled down: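 CellTiter-Glo ATP luminescence, read 48 h after compound addition, measured viability of NCI-H295R adrenocortical cells grown serum-free with ITS. Final concentrations spanned up to 46 uM. Data normalized to DMSO and doxorubicin, fitted for IC50 and maximal response.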

As to `O=c1[nH]cnc2nc[nH]c12`, the Potency result in assay [1], in assay [2] and in assay [4] was “inactive” throughout. The activity (max response) in assay [3] is 10.3%.
On to `C[C@@H](O)[C@H]1C(=O)N2C(C(=O)O)=C(SCCN=CN)C[C@H]12`, for which the Potency result in assay [1], in assay [2] and in assay [4] was “inactive” each time. Besides, in assay [3], the activity (max response) is -5.98%.
As for `O=C(O)c1ccccc1Nc1cc(Cl)ccc1C(=O)O`, the Potency result in assay [1] and in assay [2] was “inactive” throughout. Moreover, the activity (max response) in assay [3] was -18.2%.
Consider `Cc1ccc(Cl)c(OCC(O)CNC(C)(C)C)c1` (stereo not given), for which the Potency entry in assay [1], in assay [2] and in assay [4] was “inactive” in each case. Besides, the activity (max response) in assay [3] was 1.06%.
As for `N#CCC(=O)NN`, the Potency entry in assay [1], in assay [2] and in assay [4] was “inactive” throughout. The activity (max response) in assay [3] is 8.55%.
As for `CC[C@H]1CN2CCc3cc(OC)c(OC)cc3[C@@H]2C[C@@H]1C[C@H]1NCCc2cc(OC)c(OC)cc21`, in assay [1], the Potency result was “inactive”. In addition, the Potency in assay [2] was 133 nM (active) and 93.4 nM (active); in assay [3], 231 nM (active) and 447 nM (active); in assay [4] it was 146 nM (active) and 282 nM (active).
For `CC[C@@]1(c2ccccc2)NC(=O)N(C)C1=O`, the Potency result in assay [1], in assay [2] and in assay [4] was “inactive” each time. In assay [3], the activity (max response) was 8.31%.
For the molecule `O=C(O)c1ccc(OCCN2CCCCC2)cc1`, the Potency entry in assay [1], in assay [2] and in assay [4] was “inactive” each time. In assay [3], the activity (max response) was 10.8%.
Regarding `Cn1ncc(Cl)c1-c1cc(C(=O)NC(CN)Cc2ccc(F)c(F)c2)oc1Cl` (stereo not given), in assay [1], the Potency entry was “inactive”. Also, the Potency in assay [2] is 4.68 µM (active); in assay [3] it was 28.2 µM (active); in assay [4], 3.16 µM (active).
